Values joined by “and” are separate entries in the source; they are usually repeats but may differ in a detail not shown here. Equal values may be shown once. The campaign covered roughly 5,500 compounds. About 2,000 (36%) were called active. Inconclusive results (about 18%) are left out. Rule as the data show it: active = normalized growth mostly below about 0.91 (no sharp cut-off); inconclusive = no clear call, values can overlap the other calls; inactive = mostly above about 0.92. Some of the results follow.
Test: chemical genetic growth profiling, strain panel (AID 1159580);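 also: tested at 20 µM; growth read once vehicle control cultures reached saturation at 30 °C; 1 = growth at the plate median or of vehicle wells; lower values mean less growth of the strain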
Conditions: S. cerevisiae deletion strains, growth OD

Measured: normalized growth

C[C@]12C=CC(=O)C=C1CCC1C2[C@@H](O)C[C@@]2(C)C1CC[C@]2(O)C(=O)CO (stereo not given in full)
inactive: locus YAL021C, strain ccr4, stronger effect = lower value 1 | locus YAL026C, strain drs2, stronger effect = lower value 0.992 | locus YAL030W, strain snc1, stronger effect = lower value 0.993 | locus YBL061C, strain skt5, stronger effect = lower value 0.999 | locus YBR009C, strain hhf1, stronger effect = lower value 0.993 | locus YBR021W, strain FUR4, stronger effect = lower value 0.979 | locus YBR023C, strain chs3, stronger effect = lower value 1 | locus YBR171W, strain sec66, stronger effect = lower value 1.01 | locus YBR229C, strain ROT2, stronger effect = lower value 0.99 | locus YBR231C, strain swc5, stronger effect = lower value 0.991 | locus YBR279W, strain paf1, stronger effect = lower value 1 | locus YCL011C, strain gbp2, stronger effect = lower value 1.01 | locus YCL016C, strain dcc1, stronger effect = lower value 0.988 | locus YCL029C, strain bik1, stronger effect = lower value 0.985 | locus YCL061C, strain MRC1, stronger effect = lower value 1.01 | locus YCL069W, strain vba3, stronger effect = lower value 0.981 | locus YCR088W, strain abp1, stronger effect = lower value 0.994 | locus YDL005C, strain med2, stronger effect = lower value 0.999 | locus YDL035C, strain GPR1, stronger effect = lower value 0.998 | locus YDL040C, strain nat1, stronger effect = lower value 0.995 | locus YDL074C, strain BRE1, stronger effect = lower value 1.01 | locus YDL101C, strain DUN1, stronger effect = lower value 0.99 | locus YDL134C, strain PPH21, stronger effect = lower value 0.986 | locus YDL185W, strain tfp1, stronger effect = lower value 0.974 | locus YDL192W, strain arf1, stronger effect = lower value 0.985 | locus YDR001C, strain nth1, stronger effect = lower value 0.997 | locus YDR069C, strain doa4, stronger effect = lower value 0.996 | locus YDR101C, strain arx1, stronger effect = lower value 0.983 | locus YDR137W, strain rgp1, stronger effect = lower value 1.03 | locus YDR150W, strain NUM1, stronger effect = lower value 0.998 | locus YDR159W, strain sac3, stronger effect = lower value 1 | locus YDR162C, strain NBP2, stronger effect = lower value 0.992 | locus YDR195W, strain ref2 0.969 | locus YDR297W, strain sur2, stronger effect = lower value 0.99 | locus YDR318W, strain mcm21, stronger effect = lower value 0.979 | locus YDR334W, strain swr1, stronger effect = lower value 0.992 | locus YDR335W, strain msn5, stronger effect = lower value 0.996 | locus YDR388W, stronger effect = lower value 0.98 | locus YDR392W, strain spt3, stronger effect = lower value 0.953 | locus YDR502C, strain sam2, stronger effect = lower value 0.992 | locus YEL003W, strain gim4, stronger effect = lower value 0.982 | locus YEL037C, strain rad23, stronger effect = lower value 0.989 | locus YEL061C, strain CIN8 (second series), stronger effect = lower value 0.99 | locus YEL061C, strain CIN8, stronger effect = lower value 0.997 | locus YER015W, strain faa2, stronger effect = lower value 1 | locus YER016W, strain bim1, stronger effect = lower value 1 | locus YER110C, stronger effect = lower value 0.975 | locus YER111C, strain swi4, stronger effect = lower value 0.999 | locus YER155C, strain BEM2 (second series), stronger effect = lower value 1.01 | locus YER155C, strain BEM2, stronger effect = lower value 0.978 | locus YER167W, strain BCK2, stronger effect = lower value 0.987 | locus YFR010W, strain ubp6, stronger effect = lower value 0.997 | locus YGL078C, strain dbp3, stronger effect = lower value 0.998 | locus YGL086W, strain mad1, stronger effect = lower value 1 | locus YGL167C, strain pmr1, stronger effect = lower value 1.01 | locus YGL173C, strain kem1, stronger effect = lower value 0.989 | locus YGL227W, strain vid30, stronger effect = lower value 0.993 | locus YGL240W, strain doc1, stronger effect = lower value 0.99 | locus YGL248W, strain PDE1, stronger effect = lower value 0.99 | locus YGL253W, strain hxk2, stronger effect = lower value 0.991 | locus YGR135W, strain pre9, stronger effect = lower value 0.995 | locus YGR229C, strain SMI1, stronger effect = lower value 0.993 | locus YGR252W, strain gcn5, stronger effect = lower value 1.06 | locus YHR013C, strain ard1, stronger effect = lower value 1.01 | locus YHR027C, strain rpn1, stronger effect = lower value 0.995 | locus YHR030C, strain SLT2, stronger effect = lower value 0.992 and 1.01 | locus YHR079C, strain IRE1 (second series), stronger effect = lower value 0.977 | locus YHR079C, strain IRE1, stronger effect = lower value 1 | locus YHR094C, strain hxt1, stronger effect = lower value 0.978 | locus YHR129C, strain ARP1, stronger effect = lower value 1.02 | locus YHR142W, strain chs7, stronger effect = lower value 0.99 | locus YHR200W, strain rpn10, stronger effect = lower value 0.981 | locus YIL066C, strain RNR3, stronger effect = lower value 0.989 | locus YIL073C, strain SPO22, stronger effect = lower value 0.946 | locus YIL125W, strain kgd1, stronger effect = lower value 0.982 | locus YIR030C, strain dcg1, stronger effect = lower value 0.984 | locus YJL092W, strain hpr5, stronger effect = lower value 0.995 | locus YJL095W, strain BCK1 (second series), stronger effect = lower value 1 | locus YJL095W, strain BCK1, stronger effect = lower value 1.01 | locus YJL115W, strain asf1, stronger effect = lower value 0.99 | locus YJL129C, strain trk1, stronger effect = lower value 0.977 | locus YJL134W, strain LCB3, stronger effect = lower value 0.988 | locus YJL154C, strain vps35, stronger effect = lower value 0.998 | locus YJL164C, strain tpk1, stronger effect = lower value 0.989 | locus YJL166W, strain qcr8, stronger effect = lower value 0.979 | locus YJL168C, strain set2, stronger effect = lower value 0.983 | locus YJL187C, strain SWE1 (second series), stronger effect = lower value 0.984 | locus YJL187C, strain SWE1, stronger effect = lower value 0.991 | locus YJR043C, strain POL32, stronger effect = lower value 0.998 | locus YJR066W, strain TOR1, stronger effect = lower value 0.942

— PubChem BioAssay AID1159580 (chemical genetic matrix, 2015)
